PI5P4K alpha inh: blocks human PI5P4K alpha kinase activity; P48426; PI5P4Kalpha enzyme, ADP-Glo luminescence, 60 min; hits give low values; max response, %; 330,000 tested, 1.2% active; AID 652105; active means max response of -50% or lower; inconclusive means between -30% and -50%; inactive means -30% or higher; further: value at the top dose of about 77 µM
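ADP-Glo luminescence end-point after a 60 min room-temperature kinase reaction. PI5P4Kalpha and substrate in HEPES pH 7.4 buffer with EGTA, 0.1% CHAPS and 5% DMSO; ATP at 5 microM final.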
Pol kappa inh: blocks human DNA polymerase kappa activity. 400,000 tested, 0.53% active. purified Pol kappa, fluorescent DNA synthesis assay, 10 min. Potency, µM (doses to about 107 µM), usual class: inhibitors. Q9UBT6
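First, compounds were pin-transferred onto 10 nM Pol kappa. After 15 min at room temperature, substrate was added to 50 nM final. Fluorescence was then measured kinetically at 0 and 10 min.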
POLH inh: DNA polymerase eta (human) inhibition. Q9Y253. recombinant Pol eta, fluorescent DNA replication assay. Potency, µM (doses to about 114 µM), usual class: inhibitors. 390,000 tested, 1.2% active
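Pol eta (10 nM) was preincubated with compounds for 15 min at room temperature, after which fluorescent replication substrate (50 nM final) was added to start the reaction. Fluorescence was read kinetically at 0 and 10 min.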
POLI inh: inhibitors of human DNA polymerase iota; Potency, µM (highest dose often 115 µM), most hits filed as inhibitors; 390,000 tested, 1% active; Pol iota fluorescent replication assay, 10 min
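Pol iota at 10 nM preincubated 15 min with compounds at room temperature; reaction started with fluorescent substrate, 50 nM final. Fluorescence read kinetically at 0 and 10 min; buffer-only wells as negative control.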
WRN inhibitor: inhibitors of human WRN helicase | Q14191 | WRN helicase unwinding, fluorescent forked duplex, kinetic | Potency, µM (highest dose often 114 µM), most hits filed as inhibitors | 360,000 tested, 0.46% active | AID 651768; further: nearly all actives have a fitted effect of over 55% in size
Target sequence (Q14191 whole entry, looked up): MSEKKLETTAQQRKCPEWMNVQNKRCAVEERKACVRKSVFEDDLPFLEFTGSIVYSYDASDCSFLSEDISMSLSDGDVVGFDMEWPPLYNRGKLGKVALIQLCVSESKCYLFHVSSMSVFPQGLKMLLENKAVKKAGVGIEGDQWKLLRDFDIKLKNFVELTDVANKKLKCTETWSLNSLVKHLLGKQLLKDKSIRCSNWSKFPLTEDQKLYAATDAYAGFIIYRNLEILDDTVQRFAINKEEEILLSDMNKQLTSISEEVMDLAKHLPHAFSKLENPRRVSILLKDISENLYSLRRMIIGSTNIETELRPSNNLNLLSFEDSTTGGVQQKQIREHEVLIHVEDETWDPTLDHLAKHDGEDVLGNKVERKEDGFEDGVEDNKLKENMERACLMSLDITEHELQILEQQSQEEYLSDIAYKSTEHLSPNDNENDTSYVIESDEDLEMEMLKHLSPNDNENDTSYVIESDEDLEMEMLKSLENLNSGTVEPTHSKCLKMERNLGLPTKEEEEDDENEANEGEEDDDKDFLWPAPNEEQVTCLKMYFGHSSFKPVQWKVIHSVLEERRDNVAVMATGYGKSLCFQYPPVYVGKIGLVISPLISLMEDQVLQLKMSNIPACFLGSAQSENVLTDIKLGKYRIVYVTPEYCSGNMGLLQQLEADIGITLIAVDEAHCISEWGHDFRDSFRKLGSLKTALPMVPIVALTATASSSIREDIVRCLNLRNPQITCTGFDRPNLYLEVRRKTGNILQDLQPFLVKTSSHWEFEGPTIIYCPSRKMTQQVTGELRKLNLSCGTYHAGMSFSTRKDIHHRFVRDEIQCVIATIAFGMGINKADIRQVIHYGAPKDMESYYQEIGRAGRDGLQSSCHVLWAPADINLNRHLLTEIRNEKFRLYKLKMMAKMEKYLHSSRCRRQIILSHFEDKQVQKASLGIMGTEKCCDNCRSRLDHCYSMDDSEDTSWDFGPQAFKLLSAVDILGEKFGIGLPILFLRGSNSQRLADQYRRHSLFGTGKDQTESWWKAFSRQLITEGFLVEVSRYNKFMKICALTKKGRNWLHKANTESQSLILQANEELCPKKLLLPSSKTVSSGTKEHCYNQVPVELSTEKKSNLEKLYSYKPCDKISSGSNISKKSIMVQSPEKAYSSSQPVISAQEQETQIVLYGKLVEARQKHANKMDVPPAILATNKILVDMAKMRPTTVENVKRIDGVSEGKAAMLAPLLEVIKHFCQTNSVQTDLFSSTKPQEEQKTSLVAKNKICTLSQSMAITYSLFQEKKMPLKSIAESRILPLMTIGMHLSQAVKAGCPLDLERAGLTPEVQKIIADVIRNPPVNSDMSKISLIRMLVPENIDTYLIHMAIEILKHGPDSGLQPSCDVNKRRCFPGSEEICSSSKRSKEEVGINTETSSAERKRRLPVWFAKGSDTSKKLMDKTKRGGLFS
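Primary qHTS, 1536-well format. 20 nM WRN + compound, 15 min RT; start with 100 nM forked fluorophore/quencher duplex, 2 mM ATP (final); kinetic read ex 525/em 598 nm.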
POLB inh: blocks human DNA polymerase beta activity. P06746. Pol beta primer extension/strand displacement, fluorescence kinetic. Potency, µM (highest dose often 114 µM), usual class: inhibitors. 340,000 tested, 1.3% active
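Pol beta (10 nM) was preincubated with compound for 15 min at room temperature. The reaction was then started with 50 nM substrate and read immediately and after a further 10 min at room temperature.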
Of the large screens only hits and unclear results are named; the others gave an inactive call; ! = a repeat was not active. Most compounds without a hit are left out; they make up all but 2.8% or so of the library. Unless noted, the call rests on the fitted dose curve; in most records, active means well fitted curve in the direction sought with a large enough effect; inconclusive means small, poorly fitted or top-dose-only effect, or another doubt; inactive means no such curve, though single readings can be large; an effect the other way counts as inactive or inconclusive.

O=C(O)CN1C(=O)/C(=C\c2cc(Br)ccc2OCc2ccc(Cl)cc2Cl)SC1=S	POLH inh inconclusive, POLI inh inconclusive, POLB inh 22µM
CCC1=NN2C(=N)/C(=C\c3ccc(OCCOc4ccccc4)c(OC)c3)C(=O)N=C2S1	none (no result: PI5P4K alpha inh, Pol kappa inh, POLH inh, POLI inh, WRN inhibitor)
CCOC(=O)C1Nc2ccc(C(=O)O)cc2C2C=CCC12 (stereo unspecified)	PI5P4K alpha inh -69, Pol kappa inh 10µM, POLH inh 2.8µM, POLI inh inconclusive, WRN inhibitor 28µM, POLB inh 16µM
O=C(CN1C(=O)COc2ccc(S(=O)(=O)N3CCOCC3)cc21)N1CCN(c2cccc(C(F)(F)F)c2)CC1	none (no result: PI5P4K alpha inh, WRN inhibitor)
Oc1ccc(C[C@H]2CN([C@@H](Cc3ccc(O)cc3)CN3CCC[C@@H]3CN3C(=S)NC[C@@H]3Cc3ccccc3)C(=S)N2CC2CCCCCC2)cc1	PI5P4K alpha inh inconclusive (no result: Pol kappa inh, POLH inh, POLI inh, POLB inh)
N#Cc1nccnc1S(=O)(=O)c1cccs1	WRN inhibitor 50.1µM
Cc1ccc(-c2nc3scc(CCNS(=O)(=O)c4ccc(Oc5ccccc5)cc4)n3n2)cc1	none (no result: PI5P4K alpha inh, WRN inhibitor)
CCn1c(CSc2ncn[nH]2)nc2cc(C(=O)O)ccc21	none
COc1ccc(/C=C2\CCn3c2nc2cc(C(=O)O)ccc2c3=O)cc1O	PI5P4K alpha inh -54, POLH inh 18µM, POLI inh inconclusive, WRN inhibitor inconclusive, POLB inh 25µM
N#C/C(=C(/O)COC(=O)c1ccc(Cl)c(S(=O)(=O)N2CCOCC2)c1)c1nc2ccccc2[nH]1	none
CNc1oc(Cc2ccccc2)nc1S(=O)(=O)c1ccccc1	PI5P4K alpha inh -85, WRN inhibitor inconclusive
Cc1[nH]n(-c2ccccc2)c(=O)c1C(=O)c1ccccc1	POLH inh inconclusive, POLI inh inconclusive
O=C1NNC(c2ccccc2)=N/C1=C\c1ccccc1	POLI inh inconclusive
COc1cc(C2OCC3C(c4ccc(OC5OC(CO)C(O)C(O)C5O)c(OC)c4)OCC23)ccc1O (stereo unspecified)	Pol kappa inh inconclusive, POLH inh inconclusive, POLI inh 71µM, POLB inh inconclusive
CSC1=N/C(=C\c2ccc(Br)o2)C(=O)S1	Pol kappa inh 31.6µM, POLH inh 8.91µM, POLI inh 7.08µM, WRN inhibitor inconclusive, POLB inh 39.8µM
CN1C(=O)/C(=C\c2ccccc2OCc2ccccc2)SC1=S	none
CCOC(=O)c1c(NC(=O)CSc2cn(CCNC(=O)c3ccccc3OC)c3ccccc23)sc2c1CCC2	none (no result: PI5P4K alpha inh, WRN inhibitor)
CCOCCOc1cc(NCc2ccccc2)c2ncn(C(C)C)c2c1	POLI inh 35µM (no result: POLB inh)
CCOC(=O)C1=C(C)N(CCCC(=O)O)C(=O)NC1c1cccs1 (stereo unspecified)	PI5P4K alpha inh -66, POLI inh inconclusive (no result: POLB inh)
COC(=O)C1=C(C)N(CCCC(=O)O)C(=O)NC1c1ccc(C#N)cc1 (stereo unspecified)	PI5P4K alpha inh -63.4, POLI inh 14.1µM (no result: POLB inh)
CCN1C(=O)N[C@@H](c2cccs2)C(C(=O)OC)=C1C	none (no result: POLB inh)
COc1cc(OC)c(NC(=O)Cc2c(C(=O)O)c(C)cn2C)cc1Cl	none (no result: PI5P4K alpha inh, WRN inhibitor)
O=C(NCc1ccccc1)c1cccc(Br)n1	POLI inh 79.4µM
O=C(O)C1CC=CCC1C(=O)Nc1ccccc1 (stereo unspecified)	POLH inh inconclusive, POLB inh 31.6µM (no result: PI5P4K alpha inh)
Cc1c(C(=O)O)oc2c1-c1nn(Cc3ccc(Cl)cc3)cc1CC2	POLI inh inconclusive, POLB inh 25µM (no result: PI5P4K alpha inh, POLH inh, WRN inhibitor)
Cc1cc2nc(-c3ccc(SCc4ccccn4)nc3)[nH]c2cc1C	POLI inh 44.7µM, WRN inhibitor inconclusive, POLB inh inconclusive
CCOC(=O)c1csc(COc2ccc(OC)cc2)n1	none
Cc1noc(C)c1C(=O)N1CCC1(C)C(=O)NS(=O)(=O)Cc1cccc(Cl)c1 (stereo unspecified)	none (no result: Pol kappa inh, POLH inh, POLI inh, POLB inh)
O=C(O)c1ccc(-c2ccc(/C=N/Nc3ccc([N+](=O)[O-])cc3)o2)cc1	PI5P4K alpha inh -55, POLH inh 50µM, WRN inhibitor inconclusive, POLB inh inconclusive
COC(=O)c1ccc(CNC(=O)Cn2cnc3c(OCc4ccccc4)ncnc32)cc1	none (no result: POLB inh)
CCc1ccc(CN(C)CC(=O)Nc2ccc(S(=O)(=O)N3CCOCC3)cc2)cc1	none (no result: POLB inh)
Cc1cc(/C=N/NC(=O)C(O)(c2ccccc2)c2ccccc2)c(C)n1-c1ccc(C(=O)O)cc1	POLH inh 79µM, POLI inh inconclusive, POLB inh inconclusive
COc1ccc(/C=C2/SC(=O)NC2=O)cc1	PI5P4K alpha inh inconclusive
CSCCC(NC(=O)COc1ccccc1)C(=O)NCC(C)(C)N1CCOCC1 (stereo unspecified)	none (no result: Pol kappa inh, POLI inh, POLB inh)
COc1ccc(N=C2NC(=O)/C(=C/c3ccc(O)c(OC)c3)S2)cc1	PI5P4K alpha inh -62, POLH inh inconclusive, POLI inh inconclusive, WRN inhibitor inconclusive, POLB inh 40µM
N#C/C(=C/c1ccccc1)c1nn(CCO)c(N)c1C#N	none
CCN(CC)C(=O)CSc1nc2ccc(NC(=O)CSc3nccn3C)cc2s1	POLI inh 25µM, POLB inh 5.6µM (no result: PI5P4K alpha inh)
O=c1oc2ccc(F)cc2c2c1C1O[C@](c3ccsc3)(Cc3c1ccc1ccccc31)O2	POLB inh 10µM (no result: PI5P4K alpha inh, Pol kappa inh, POLH inh, POLI inh, WRN inhibitor)
CC1=C(c2ccc(F)cc2)S(=O)(=O)N=C1N1CCC(C(=O)NCCc2ccco2)CC1	POLB inh 25µM (no result: PI5P4K alpha inh, POLH inh, WRN inhibitor)
CC(C)=CCC/C(C)=C/CC/C(C)=C/CC/C(C)=C/CC1=C(C)C(=O)c2ccccc2C1=O	none
CCOC(=O)c1nnn(-c2nonc2N)c1-c1ccc(F)cc1	none
CC1CCC/C(=N\Nc2ccc(Cl)c(C(=O)O)c2)C1 (stereo unspecified)	Pol kappa inh inconclusive, POLH inh 8.9µM, POLI inh inconclusive, WRN inhibitor inconclusive, POLB inh 32µM
O=C(Cc1cccs1)Nc1nnc(-c2ccncc2)s1	POLI inh 63µM, POLB inh inconclusive (no result: PI5P4K alpha inh)
CC1=C2C3OC(=O)C(C)C3CCC2(C)C=CC1=NO (stereo unspecified)	none (no result: POLB inh)
COc1ccc(S(=O)(=O)NC(=O)C2(C)CCN2C(=O)C2CCCCC2)cc1OC (stereo unspecified)	none (no result: Pol kappa inh, POLH inh, POLI inh, POLB inh)
COc1ccc(OC)c(NC(=O)COC(=O)c2c3c(nc4ccccc24)CCCC3)c1	none (no result: PI5P4K alpha inh)
CCOCCc1nnc(NC(=O)Cc2c(F)cccc2Cl)s1	none
CC(C)c1cccc(NC(=O)COC(=O)c2ccccc2OCc2cccc(Br)c2)c1	none (no result: PI5P4K alpha inh, POLH inh, WRN inhibitor, POLB inh)
O=c1c2c([N+](=O)[O-])cc([N+](=O)[O-])cc2sn1-c1ccc(Br)cc1	PI5P4K alpha inh -85, WRN inhibitor 79µM
COc1ccc2c(c1)C1OCCC1C(c1ccco1)N2 (stereo unspecified)	POLI inh 79µM (no result: POLB inh)
COc1ccc2c(C)cc(SCC(=O)Nc3cc(C(N)=O)cc(C(N)=O)c3)nc2c1	POLH inh 50µM, POLI inh 35µM, POLB inh 25µM
Cc1ccc2c(=O)cc(C(=O)NCc3ccccc3)oc2c1C	POLI inh inconclusive
N#CCC(=O)Nc1ccc(C(=O)OCC(=O)c2ccc3c(c2)OCCO3)cc1	PI5P4K alpha inh -74
COc1ccccc1/C=C(/CC(=O)NCc1ccc(F)cc1)c1nc2ccccc2s1	PI5P4K alpha inh inconclusive, POLH inh inconclusive, POLI inh inconclusive, POLB inh 44.7µM
COc1cccc(NC(=O)Cn2nnc(C(=O)NCCc3ccccc3)c2N)c1	POLI inh 31.6µM, POLB inh inconclusive
